Screening results from PubChem.
IL-2 act: activators of IL-2; IL-2 activation reporter assay, cell-based qHTS; stimulated with anti-CD3/CD4/CD28 beads; in transgenic mouse T cells; activation, % (series mostly up to about 46 µM); 0.065% of 360,000 active; AID 652025; in the data active = activation above about 50%; inconclusive = mostly about 30% to 49%
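Readout: EGFP and DsRed signals by fluorescent plate cytometry. Unstimulated transgenic mouse T cells received compound 60 min before antibody-bead stimulation, then incubated 18 h at 37 degrees C.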
uPA generation: blocks generation of uPA at the cell surface; Potency, µM (titrated, usually from 38.3 µM), hits mostly inhibitors; 0.31% of 330,000 active; cell surface uPA generation assay, qHTS; active = well fitted inhibition curve with a large enough effect; inconclusive = small, poorly fitted or top-dose-only effect; inactive = no such curve, though single readings can be large or run the other way; tested in mouse RAW 264.7 cells; also: nearly all actives have a fitted effect of over 55% in size
p53 reactivation: mutant p53 re-activation in reporter cells; H1299 p53-A138V BP100-luciferase reporter, luminescence, 24 h; Potency, µM (top dose mostly 92.2 µM), actives largely listed as activators; 0.063% of 320,000 active; AID 504706; also: nearly all actives have a fitted effect of over 45% in size
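p53-null H1299 cells stably carrying temperature-sensitive p53-A138V and a BP100-luciferase reporter were pinned with compounds (4-point, 1:5 series) and held 24 hrs at 37 deg C. Luminescence was read 10 min after detection reagent.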
TCR act: T cell receptor activation | primary human leukocytes, anti-CD3, IL-2 HTRF, 48 h | Potency, µM (series often up to 9.22 µM), hits mostly activators | AID 504894 | 330,000 tested, under 10 active
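Compounds are tested in HTS on primary human leukocytes co-incubated with a-CD3 beads for 48 hr. IL-2 output is measured by time-resolved FRET.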
BRCA1 expr up: increases BRCA1 expression; MCF7-BRCA1-FFLuc reporter, luminescence, 48 h; response scale: scaled: vehicle 0%, 10 µM genistein 100%; Potency, µM (doses to about 46.1 µM), most hits filed as activators; 1.1% of 380,000 active; AID 624202; also: nearly all actives have a fitted effect of over 80% in size
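Cells: MCF7-BRCA1-FFLuc, 2000/well. Exposure: 48 h, 37 °C, 5% CO2. Read: luminescence, 15 min post-substrate. Controls: genistein 10 microM (maximal activation), DMSO (neutral).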
Large screens that a line does not name were inactive. Compounds with a hit are over-represented: about 1.4% of the library has one in this group of screens. Unless noted, calls follow the shape of the dose curve; as a rule, active = well fitted curve in the direction sought with a large enough effect; inconclusive = small, poorly fitted or top-dose-only effect, or another doubt; inactive = no such curve, though single readings can be large; an effect the other way counts as inactive or inconclusive.

COc1ccc(Nc2nc(N)nc(CCl)n2)cc1	uPA generation 2.5µM, p53 reactivation inconclusive
CC1OC(O[C@H]2C[C@@H](O)[C@]3(CO)[C@H]4[C@H](O)C[C@]5(C)[C@@H](C6=CC(=O)OC6)CC[C@]5(O)[C@@H]4CC[C@]3(O)C2)C(O)C(O)C1O (stereo partly specified)	none (no result: IL-2 act, uPA generation, p53 reactivation, TCR act)
O=C1CSC(=S)N1Cc1cccs1	uPA generation inconclusive (no result: p53 reactivation)
O=C(c1cc(-c2cccc(Cl)c2)on1)N1CCOCC1	p53 reactivation inconclusive, BRCA1 expr up 10µM
Cc1ccc(N2C(=O)NC(=O)/C(=C\C=C\c3ccco3)C2=O)cc1	uPA generation 7.9µM
CCCCCCn1c(O)c(C=Nc2ccccc2N2CCOCC2)c(=O)[nH]c1=S	IL-2 act 59
COc1ccc([C@H]2CC(=O)C=C(c3c(OC)cccc3OC)C2)cc1	uPA generation 2.2µM
CC1(C)C[C@H]2C=C(C=O)[C@]3(C=O)C[C@]3(C)[C@H]2C1	uPA generation 2.2µM
CS(=O)(=O)c1ccc2nc(NC(=O)c3ccccc3Br)sc2c1	uPA generation inconclusive, BRCA1 expr up inconclusive (no result: p53 reactivation)
CC(=O)O[C@@]12CO[C@@H]1C[C@H](O)[C@@]1(C)C(=O)[C@H](O)C3=C(C)[C@@H](OC(=O)[C@H](O)[C@@H](NC(=O)c4ccccc4)c4ccccc4)C[C@@](O)([C@@H](OC(=O)c4ccccc4)C12)C3(C)C (stereo partly specified)	uPA generation 0.45µM (no result: p53 reactivation)
Cc1cccc(N2C(=O)NC(=O)/C(=C\C=C\c3ccco3)C2=O)c1	uPA generation 10µM
O=[N+]([O-])c1ccc(Cl)c(S(=O)(=O)Nc2cccc(-c3ccc(N4CCCC4)nn3)c2)c1	uPA generation inconclusive
COc1ccc(NC2=NCC(C)S2)cc1 (stereo unspecified)	p53 reactivation inconclusive, BRCA1 expr up inconclusive
C[C@@H]1C[C@H]2[C@@H]3CCC4=CC(=O)C=C[C@]4(C)[C@@]3(Cl)[C@@H](O)C[C@]2(C)[C@@]1(OC(=O)c1ccco1)C(=O)CCl	uPA generation inconclusive
CCCCC[C@@H](/C=C/C1C(=O)C=C[C@H]1C/C=C\CCCC(=O)O)OC(C)=O (stereo partly specified)	uPA generation inconclusive (no result: p53 reactivation)
